Active and inactive are the calls of the source.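 How the source made its calls: active means z-score of at least 1.8 in each of two replicates, scored against plate mean and spread of sample wells; inactive means the rest.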
assay: galactose survival enhancers in mitochondrial complex I cybrids – cell-based, galactose medium, ATP luminescence, primary screen (AID 1645843); conditions: complex I mutant cybrid cells, 72 h, stronger effect = higher value;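 further: positive z means more ATP and so rescue of galactose-driven cybrid death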

Question: Which z-score does the source give for `CCCCCCCCCCCCCC(=O)O[C@@H]1[C@@H](C)[C@@]2(O)[C@@H](C=C(CO)C[C@@]3(O)C(=O)C(C)=C[C@@H]23)C2C(C)(C)[C@@]21OC(C)=O` (stereo partly drawn) here?
Answer: The z-score was -1.38 (inactive).

Question: With `Oc1ccc2c3c1O[C@H]1c4[nH]c5ccccc5c4C[C@@]4(O)C(C2)N(CC2CC2)CCC314` (stereo partly drawn) as the molecule, how does the z-score read?
Answer: The z-score was -0.835 (inactive).

Question: With `COc1cc(C(O)CN)ccc1O` (stereo not drawn) as the molecule, how does the z-score read?
Answer: Its z-score is 0.4 (inactive).

Question: For `NC1CC1c1ccccc1` (stereo not drawn), which z-score is on record?
Answer: Its z-score is 0.355 (inactive).

Question: For `O=C(NC1CN2CCC1CC2)c1cc2ccoc2cn1` (stereo not drawn), which z-score is on record?
Answer: Its z-score is 0.38 (inactive).

Question: With `CN1CCC[C@@H]1Cc1c[nH]c2ccc(Nc3ncccc3[N+](=O)[O-])cc12` as the molecule, how does the z-score read?
Answer: Its z-score is -0.89 (inactive).

Question: For `C[C@@H]1O[C@@H](O[C@H]2C[C@@H](O)[C@]3(CO)[C@@H]4C(CC[C@]3(O)C2)[C@@]2(O)CC[C@H](C3COC(=O)C3)[C@@]2(C)C[C@H]4O)[C@H](O)[C@H](O)[C@H]1O` (stereo partly drawn), which z-score is on record?
Answer: The z-score was -0.995 (inactive).

Question: For `NC(CCP(=O)(O)O)C(=O)O` (stereo not drawn), which z-score is on record?
Answer: Its z-score is 0.32 (inactive).
